Results reported in PMC5540273 (PLoS ONE, 2017).

Columns and labels:
Conditions in all cases: concentration: 1 μM, replicates: in singlicate; n = 1
[1] = system: T1, JNK1
T1 construct: gene MAPK8

[2] = system: T2, JNK2
T2 construct: gene MAPK9

[3] = system: T3, JNK3
T3 construct: gene MAPK10

[4] = system: KIT-autoinhibited
[5] = system: KIT
[6] = system: LATS1
[7] = system: LATS2
[8] = system: LCK
[9] = system: LIMK1
[10] = system: LIMK2
[11] = system: T4, LKB1
T4 construct: gene STK11

[12] = system: T5, LOK
T5 construct: gene STK10

[13] = system: LRRK2
[14] = system: LTK
[15] = system: LYN
[16] = system: T6, LZK
T6 construct: gene MAP3K13

[17] = system: MAK
[18] = system: MAP3K15
[19] = system: MAP3K1
[20] = system: MAP3K2
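Further: KINOMEscan kinase panel screen.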

Row | Compound | %Inh [1] [%] | %Inh [2] [%] | %Inh [3] [%] | %Inh [4] [%] | %Inh [5] [%] | %Inh [6] [%] | %Inh [7] [%] | %Inh [8] [%] | %Inh [9] [%] | %Inh [10] [%] | %Inh [11] [%] | %Inh [12] [%] | %Inh [13] [%] | %Inh [14] [%] | %Inh [15] [%] | %Inh [16] [%] | %Inh [17] [%] | %Inh [18] [%] | %Inh [19] [%] | %Inh [20] [%]
1 | O=C(Nc1n[nH]c2nc(-c3ccco3)c(Br)cc12)c1ccc(CN2CCCC2)cc1.O=C(O)[C@H](O)[C@@H](O)C(=O)O [SB-742352] | 0 | 0 | 0 | 0 | 99.2 | 0 | 0 | 47 | 26 | 0 | 0 | 14 | 0 | 21 | 50 | 0 | 20 | 0 | 0 | 0
2 | CC(=O)Nc1n[nH]c2ncc(-c3ccccc3)cc12 [SB-548492] | 40 | 17 | 17 | 21 | 67 | 14 | 4 | 30 | 0 | 45 | 25 | 0 | 0 | 5 | 0 | 0 | 51 | 11 | 27 | 16
3 | COc1ccc(NC(=O)Nc2ccc(C)c(-c3ccc(C(=O)Nc4ccncc4)cc3)c2)cc1 [GSK1398475] | 5 | 4 | 0 | 0 | 100 | 0 | 6 | 47 | 0 | 22 | 0 | 0 | 0 | 7 | 34 | 0 | 10 | 0 | 0 | 0
4 | O=c1cc(N2CCOCC2)nc2n(Cc3cccc(Cl)c3)ccn12 [GSK2296823] | 21 | 12 | 7 | 4 | 11 | 0 | 46 | 17 | 15 | 0 | 0 | 0 | 35 | 0 | 0 | 0 | 0 | 11 | 6 | 8
5 | Cc1cc(N2CCC(NS(=O)(=O)c3ccc(F)cc3)CC2)nc(Nc2cccc(C#N)c2)n1.O=C(O)C(F)(F)F [GSK1653537] | 16 | 17 | 0 | 0 | 0 | 0 | 0 | 10 | 0 | 0 | 0 | 0 | 20 | 5 | 0 | 0 | 17 | 3 | 7 | 60
6 | Fc1ccc(-c2ncn(CCCNCc3ccccc3)c2-c2ccncc2)cc1 | 34 | 48 | 57 | 4 | 19 | 30 | 34 | 40 | 10 | 7 | 27 | 19 | 0 | 0 | 22 | 12 | 5 | 10 | 15 | 0
7 | CSc1nn2c(=O)cc(N3CCOCC3)nc2n1Cc1cccc(Cl)c1Cl [GSK2347225] | 11 | 26 | 10 | 0 | 23 | 9 | 9 | 31 | 11 | 19 | 0 | 0 | 0 | 4 | 10 | 0 | 24 | 0 | 6 | 1
8 | O=C(Nc1ccccc1F)NC1CCN(c2ccnc(Nc3ccc(F)cc3)n2)C1 (centres unmarked) [GSK1379722] | 29 | 31 | 23 | 0 | 5 | 0 | 0 | 14 | 10 | 0 | 0 | 0 | 39 | 0 | 0 | 23 | 12 | 0 | 5 | 1
9 | CCn1c(-c2ccncc2)nc2cnccc21 [SB-735216] | 23 | 11 | 17 | 10 | 0 | 17 | 9 | 0 | 12 | 0 | 0 | 0 | 0 | 0 | 19 | 59 | 12 | 47 | 10 | 6
10 | Nc1nccc2scc(-c3ccc4c(c3)CCN4C(=O)Cc3cc(F)ccc3F)c12 [GSK2587663] | 22 | 26 | 8 | 0 | 64 | 0 | 8 | 22 | 4 | 13 | 14 | 0 | 9 | 2 | 0 | 0 | 8 | 0 | 7 | 23
11 | O=C(Nc1ccccc1)Nc1ccc(Oc2ccc3nccn3n2)cc1 | 0 | 0 | 0 | 28 | 95.8 | 0 | 0 | 21 | 10 | 14 | 0 | 39 | 0 | 0 | 0 | 0 | 0 | 0 | 0 | 0
12 | Nc1nc(-c2cccnc2)c(-c2ccnc3ccccc23)s1 [GW684083] | 23 | 29 | 11 | 0 | 23 | 0 | 26 | 17 | 0 | 0 | 15 | 0 | 0 | 0 | 72 | 14 | 10 | 0 | 6 | 0
13 | Cl.Cn1ccc(-c2cccc(Nc3ccnc4cc(-c5nccs5)ccc34)c2)n1 [GW525701] | 12 | 13 | 2 | 0 | 33 | 0 | 0 | 3 | 0 | 0 | 0 | 72 | 0 | 0 | 0 | 48 | 0 | 0 | 10 | 0
14 | CCc1nc(-c2cccc(N(C)S(=O)(=O)c3ccccc3)c2)c(-c2ccnc(Nc3ccc(N4CCN(C(C)=O)CC4)nc3)n2)s1 [GSK1645895] | 23 | 30 | 22 | 8 | 19 | 0 | 20 | 44 | 31 | 0 | 4 | 15 | 0 | 0 | 4 | 0 | 22 | 0 | 22 | 0
15 | CCC(CC)(CC)n1cnc2c(N)ncnc21 [SKF-97620] | 29 | 24 | 4 | 0 | 0 | 24 | 0 | 14 | 10 | 0 | 70 | 23 | 9 | 6 | 0 | 36 | 12 | 24 | 21 | 40
16 | Cl.O=S(=O)(c1cccc(F)c1)c1ccc(Nc2ncnc3cc(Br)sc23)cc1Cl [GSK306886] | 0 | 7 | 4 | 0 | 34 | 0 | 0 | 15 | 33 | 3 | 10 | 6 | 0 | 0 | 0 | 0 | 10 | 0 | 24 | 7
17 | Cl.c1ccc(Cn2ccc3cc(Nc4ncnc5ccccc45)ccc32)cc1 [GW275568] | 0 | 23 | 16 | 0 | 41 | 0 | 22 | 41 | 8 | 15 | 0 | 32 | 0 | 6 | 0 | 35 | 25 | 0 | 0 | 0
18 | COc1ccc(Nc2nccc(N3CCC(NC(=O)c4cccc(NC(C)=O)c4)C3)n2)cc1 (centres unmarked) [GSK1379732] | 16 | 23 | 26 | 0 | 7 | 0 | 9 | 9 | 0 | 0 | 22 | 0 | 0 | 0 | 0 | 46 | 14 | 0 | 0 | 0
19 | Nc1nc(-c2ccccn2)c(-c2ccnc3ccccc23)s1 [GW548057] | 0 | 19 | 1 | 3 | 11 | 0 | 23 | 10 | 0 | 9 | 8 | 0 | 0 | 0 | 0 | 51 | 12 | 11 | 10 | 0
